What follows are compounds tested against Hexose transporter 1 (Plasmodium falciparum) (UniProt O97467) (assay: ST_JUDE_LEISH: Cytotoxicity at 2uM final concentration against transgenic Leishmania Mexicana promastigotes LmPfHT that are glucose transport deficient and complemented with the Plasmodium falciparum hexose transporter. Activity is measured by DNA content using SYBR green in vitro).
Assay type: functional

Compound	inhibition
Nc1nc(N)c2c(ccc3[nH]c(-c4ccccc4Cl)nc32)n1	69.7%
c1ccc(-c2nnc(-c3ccccn3)nc2NC2CCCCC2)cc1	79.8%
CC1(C)N=C(N)N=C(Nc2ccc(F)c(F)c2)N1	0.06%
Cc1ccccc1C1CCN(C2CCC(NC(=O)/C=C/c3cc(F)cc(F)c3)CC2)CC1 (stereo not given)	-0.51%
CCOc1ccc(Br)cc1/C=C/C(=O)Nc1ccc(C2CCN(C)CC2)cc1	7.2%
Cc1ccccc1C1CCN(C2CCC(NC(=O)c3cc(-c4ccc(Cl)cc4)cs3)CC2)CC1 (stereo not given)	3.13%
COc1ccc(CNC(=O)Nc2cccc(-c3csc(NC(=N)N)n3)c2)cc1	-0.98%
CNC(=O)c1cnc(Nc2ccc(N3CCN(C)CC3)c(C)c2)nc1NC	-3.69%
O=C1NC(=O)C(c2cccc(NC(=O)c3ccncc3)c2)=C1c1ccccc1	1.65%
Cc1ccc(O)c(-c2cc(C(=O)Nc3ccc(S(=O)(=O)N4CCCC(C)C4)cc3)[nH]n2)c1 (stereo not given)	-0.51%
CCOC(=O)CCCc1cc(NC2CCN(C)CC2)nc(Nc2ccc(OC)cc2)n1	0.24%
Cc1c(C)n(Cc2ccccc2)c2ncnc(OC3CCN(CC(=O)NCC4CC4)CC3)c12	0.12%
N=c1c(C(=O)NCc2ccccc2)cc2c(=O)n3ccccc3nc2n1CCc1ccccc1	4.07%
COc1nc2c(N3CCN(CCNCc4ccc5c(n4)NC(=O)CS5)CC3)ccnc2cc1F	-0.85%
C=CCOC(=O)N1CCC(CNCc2cccc(-c3cccc(-c4nc5cc(F)ccc5[nH]4)c3)c2)C1 (stereo not given)	0.9%
Cc1c(C(=O)C2CC2CN2CCC(N3CCCC3)CC2)sc2ccccc12 (stereo not given)	11.8%
Cc1cc(CN2CC[C@H](NC(=O)c3ccc(Cl)c(Cl)c3)C2)ccc1OCCN1CCNCC1	0.59%
N=C(N)NN=CC(=O)Nc1cc([N+](=O)[O-])cc([N+](=O)[O-])c1	7.12%
CN(CC(=O)Nc1cc(C(F)(F)F)ccc1-n1cncn1)Cc1nc2ccccc2s1	2.69%
CC(C)c1ccc(NC(=O)c2ccc(C(=O)NCC3CCN(CC4CCCCC4)CC3)cc2)cc1	1.53%

Compound	inhibition
Cc1cc(OC(C)C(=O)N2CCc3ccccc32)ccc1Cl (stereo not given)	3.8%
Cc1cc(Nc2ccc(Cl)c(Cl)c2)n2nc(C)nc2n1	-1.26%
CCC1CN2CCc3c([nH]c4ccccc34)[C@@H]2C[C@@H]1CC1NCCc2cc(OC)c(OC)cc21 (stereo not given in full)	-1.25%
O=C(Nc1nc(-c2cc(F)ccc2F)cs1)c1cncc(Br)c1	1.79%
CN1CCCN(Cc2cccc(-c3cccc(NC(=O)c4cccc(C#N)c4)c3)c2)CC1	11.4%
C=CCn1c(Sc2ccc(C#N)c([N+](=O)[O-])c2)nnc1-c1ccc(Cl)cc1	5.18%
CN1CCN(CC2(Nc3nccc(NCc4ccc(Cl)cc4Cl)n3)CCCCC2)CC1	7.74%
CCOc1ccc(C(=O)N2CCOC(CCN3CCC4(CCc5ccccc54)CC3)(c3ccc(Cl)c(Cl)c3)C2)cc1 (stereo not given)	5.56%
Nc1nccc2ccc(-c3ccc4nccn4c3)cc12	3.17%
Cc1cccc2nc(-c3cccc(-c4cccc(NC(=O)c5c[nH]cn5)c4)c3)[nH]c12	0.24%
Cn1cncc1CNCc1ccc(-c2cccc(-c3nc4ccccc4[nH]3)c2)cc1	-1.22%
CCCN(Cc1nnc(-c2cccs2)o1)C(=O)C1COc2ccccc2O1 (stereo not given)	3.17%
Cc1cc(OCCCN2CCC(NS(=O)(=O)c3ccc(Cl)c(Cl)c3)C2)c2ccccc2n1 (stereo not given)	4.67%
c1ccc(C(c2ccccc2)N2CCN(C(c3cccnc3)c3nnnn3C3CCCC3)CC2)cc1 (stereo not given)	-0.82%
Cc1ccc(-c2cccc3c(NC(=O)Nc4ccc5nccc(N6CCN(C)CC6)c5c4)cccc23)cn1	0.17%
Cc1cccc2nc(-c3ccc(-c4ccc(NC(=O)Nc5ccc(F)c(F)c5F)cc4)s3)[nH]c12	0.06%
COc1ccc(C(=O)Nc2cc(Cl)c3c(c2)C2CCCN2CC3)cc1C(F)(F)F (stereo not given)	2.02%
Cc1cccc2nc(-c3ccc(-c4cccc(CN5CCCCC5)c4)s3)[nH]c12	5.12%
COc1cc(OC)cc(C(=O)Nc2cccc(-c3cn4ccc(C)cc4n3)c2)c1	2.27%
CC(C)N1CCCN(C(=O)C2CCN(c3ccc(C(=O)N4CCCC4)cn3)CC2)CC1	4.11%

What follows are compounds tested against Glucose transporter (Leishmania mexicana) (UniProt O61059) (assay: ST_JUDE_LEISH: Cytotoxicity at 2uM final concentration against transgenic Leishmania Mexicana promastigotes LmGT2 that are glucose transport deficient and complemented with the L. Mexicana glucose transporter 2. Activity is measured by DNA content using SYBR green in vitro).
Assay type: functional

Compound	inhibition
Nc1nc(N)c2c(ccc3[nH]c(-c4ccccc4Cl)nc32)n1	61.8%
c1ccc(-c2nnc(-c3ccccn3)nc2NC2CCCCC2)cc1	71.2%
CC1(C)N=C(N)N=C(Nc2ccc(F)c(F)c2)N1	-0.02%
Cc1ccccc1C1CCN(C2CCC(NC(=O)/C=C/c3cc(F)cc(F)c3)CC2)CC1 (stereo not given)	-1.77%
CCOc1ccc(Br)cc1/C=C/C(=O)Nc1ccc(C2CCN(C)CC2)cc1	5.47%
Cc1ccccc1C1CCN(C2CCC(NC(=O)c3cc(-c4ccc(Cl)cc4)cs3)CC2)CC1 (stereo not given)	-2.52%
COc1ccc(CNC(=O)Nc2cccc(-c3csc(NC(=N)N)n3)c2)cc1	1.03%
CNC(=O)c1cnc(Nc2ccc(N3CCN(C)CC3)c(C)c2)nc1NC	3.79%
O=C1NC(=O)C(c2cccc(NC(=O)c3ccncc3)c2)=C1c1ccccc1	-4.34%
Cc1ccc(O)c(-c2cc(C(=O)Nc3ccc(S(=O)(=O)N4CCCC(C)C4)cc3)[nH]n2)c1 (stereo not given)	0.63%
CCOC(=O)CCCc1cc(NC2CCN(C)CC2)nc(Nc2ccc(OC)cc2)n1	1.72%
Cc1c(C)n(Cc2ccccc2)c2ncnc(OC3CCN(CC(=O)NCC4CC4)CC3)c12	0.21%
N=c1c(C(=O)NCc2ccccc2)cc2c(=O)n3ccccc3nc2n1CCc1ccccc1	2.34%
COc1nc2c(N3CCN(CCNCc4ccc5c(n4)NC(=O)CS5)CC3)ccnc2cc1F	0.49%
C=CCOC(=O)N1CCC(CNCc2cccc(-c3cccc(-c4nc5cc(F)ccc5[nH]4)c3)c2)C1 (stereo not given)	-0.93%
Cc1c(C(=O)C2CC2CN2CCC(N3CCCC3)CC2)sc2ccccc12 (stereo not given)	5.26%
Cc1cc(CN2CC[C@H](NC(=O)c3ccc(Cl)c(Cl)c3)C2)ccc1OCCN1CCNCC1	0.3%
N=C(N)NN=CC(=O)Nc1cc([N+](=O)[O-])cc([N+](=O)[O-])c1	6.66%
CN(CC(=O)Nc1cc(C(F)(F)F)ccc1-n1cncn1)Cc1nc2ccccc2s1	5.21%
CC(C)c1ccc(NC(=O)c2ccc(C(=O)NCC3CCN(CC4CCCCC4)CC3)cc2)cc1	1.95%

Compound	inhibition
Cc1cc(OC(C)C(=O)N2CCc3ccccc32)ccc1Cl (stereo not given)	6.71%
Cc1cc(Nc2ccc(Cl)c(Cl)c2)n2nc(C)nc2n1	0.04%
CCC1CN2CCc3c([nH]c4ccccc34)[C@@H]2C[C@@H]1CC1NCCc2cc(OC)c(OC)cc21 (stereo not given in full)	-1.42%
O=C(Nc1nc(-c2cc(F)ccc2F)cs1)c1cncc(Br)c1	1.42%
CN1CCCN(Cc2cccc(-c3cccc(NC(=O)c4cccc(C#N)c4)c3)c2)CC1	10.3%
C=CCn1c(Sc2ccc(C#N)c([N+](=O)[O-])c2)nnc1-c1ccc(Cl)cc1	2.18%
CN1CCN(CC2(Nc3nccc(NCc4ccc(Cl)cc4Cl)n3)CCCCC2)CC1	6.18%
CCOc1ccc(C(=O)N2CCOC(CCN3CCC4(CCc5ccccc54)CC3)(c3ccc(Cl)c(Cl)c3)C2)cc1 (stereo not given)	5.12%
Nc1nccc2ccc(-c3ccc4nccn4c3)cc12	4.92%
Cc1cccc2nc(-c3cccc(-c4cccc(NC(=O)c5c[nH]cn5)c4)c3)[nH]c12	-1.05%
Cn1cncc1CNCc1ccc(-c2cccc(-c3nc4ccccc4[nH]3)c2)cc1	-4.84%
CCCN(Cc1nnc(-c2cccs2)o1)C(=O)C1COc2ccccc2O1 (stereo not given)	1.58%
Cc1cc(OCCCN2CCC(NS(=O)(=O)c3ccc(Cl)c(Cl)c3)C2)c2ccccc2n1 (stereo not given)	3.91%
c1ccc(C(c2ccccc2)N2CCN(C(c3cccnc3)c3nnnn3C3CCCC3)CC2)cc1 (stereo not given)	-1.23%
Cc1ccc(-c2cccc3c(NC(=O)Nc4ccc5nccc(N6CCN(C)CC6)c5c4)cccc23)cn1	7.64%
Cc1cccc2nc(-c3ccc(-c4ccc(NC(=O)Nc5ccc(F)c(F)c5F)cc4)s3)[nH]c12	0.31%
COc1ccc(C(=O)Nc2cc(Cl)c3c(c2)C2CCCN2CC3)cc1C(F)(F)F (stereo not given)	-1.06%
Cc1cccc2nc(-c3ccc(-c4cccc(CN5CCCCC5)c4)s3)[nH]c12	1.81%
COc1cc(OC)cc(C(=O)Nc2cccc(-c3cn4ccc(C)cc4n3)c2)c1	5.98%
CC(C)N1CCCN(C(=O)C2CCN(c3ccc(C(=O)N4CCCC4)cn3)CC2)CC1	4.51%

Reference: ChEMBL document CHEMBL3433997, “St. Jude Leishmania screening dataset” (2016)
